We go through 37 molecules from PubChem BioAssay (Tox21).

Inconclusive results are not listed. A call without a number means that no potency is given here. Activity calls are given as the source filed them. Calls follow the shape of the dose curve; as a rule, active = well fitted inhibition curve with a large enough effect in the repeat runs; inconclusive = weak or mixed curves; inactive = no such curve, though single readings can be large or run the other way.
Potency is read from the fitted curve at half-maximal effect.

Cytochrome P450 2D6 (Homo sapiens), sequence (P10635 whole entry, looked up): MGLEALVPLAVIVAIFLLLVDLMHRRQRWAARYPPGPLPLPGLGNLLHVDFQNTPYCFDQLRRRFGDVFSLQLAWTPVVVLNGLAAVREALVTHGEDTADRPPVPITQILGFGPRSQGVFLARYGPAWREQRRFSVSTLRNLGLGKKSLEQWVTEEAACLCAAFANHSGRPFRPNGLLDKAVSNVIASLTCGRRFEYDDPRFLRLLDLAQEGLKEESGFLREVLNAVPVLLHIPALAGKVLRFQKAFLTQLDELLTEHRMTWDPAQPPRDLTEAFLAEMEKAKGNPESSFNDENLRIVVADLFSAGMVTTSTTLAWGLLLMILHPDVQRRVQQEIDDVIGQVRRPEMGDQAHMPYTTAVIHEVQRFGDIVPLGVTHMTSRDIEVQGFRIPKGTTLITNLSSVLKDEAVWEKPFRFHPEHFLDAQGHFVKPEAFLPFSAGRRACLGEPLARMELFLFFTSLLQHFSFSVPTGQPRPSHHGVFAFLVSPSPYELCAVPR

The target in the experiment is Cytochrome P450 2D6 (Homo sapiens) (UniProt P10635). Briefly: Cytochrome P450 Family 2 Subfamily D Member 6 (CYP2D6) small molecule antagonists: luciferase reporter qHTS assay (AID 1671196). Also: nearly all actives have a fitted effect of over 50% in size. To be noted: P450-Glo CYP2D6 enzyme assay, luciferin luminescence, 1 h; series mostly up to 115 µM. The method in brief:
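CYP2D6 activity was followed as luminescence from its luciferin product after a 1 h NADPH-driven reaction at room temperature. Enzyme-substrate mix and compound were pre-incubated for 10 min, and the signal was read 20 min after adding detection reagent.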
A general note: A reporter such as luciferase makes a cellular process visible.
With `CC(C)CCC(=O)CCC(C)C`, the Potency entry was “inactive”. Take `Cc1cccc(C(=O)O)c1[N+](=O)[O-]`: the Potency is 31.8 µM (active). As to `CCCCCC(=O)OCC`, the Potency result is “inactive”. On to `C[C@H](CCC(=O)NCC(=O)O)[C@H]1CC[C@H]2[C@@H]3[C@H](O)C[C@@H]4C[C@H](O)CC[C@]4(C)[C@H]3C[C@H](O)[C@]12C`, for which the Potency entry was “inactive”.

Turning to `CC(C)CCCCCCOC(=O)C1CCCCC1C(=O)OCCCCCCC(C)C` (configuration not stated), the Potency result is “inactive”. Then `CC(C)=CC(C)(C)C`, with “inactive”; and `COCCOCCOCCOC`, with “inactive”; and `O=C(O)C(=O)Nc1cccc(-c2nn[nH]n2)c1`, with “inactive”.

Consider `CCN(CCO)c1cccc(C)c1`, for which the Potency entry was “inactive”. Under `COC(/C=C(\C)CCC=C(C)C)OC` stands “inactive”. Then `CCCCC(CC)COC(=O)c1ccccc1` (configuration not stated), with “inactive”; and `CCCOC(=O)CCCCC(=O)OCCC`, with “inactive”. For `CC(Cl)COP(=O)(OCC(C)Cl)OCC(C)Cl` (configuration not stated), the Potency result was “inactive”. For the molecule `CCCCC(CC)C(=O)OC(C)C` (configuration not stated), the Potency result is “inactive”. Consider `O=C(O)c1ccc(OCCN2CCCCC2)cc1`, for which the Potency entry was “inactive”. Then `CCCCC/C=C/CC(=O)OC`, with “inactive”; and `CC(C)CCCC(C)CC=O` (configuration not stated), with “inactive”; and `CC(C)(C)c1ccc(C=O)cc1`, with “inactive”. With `C1=C\CC/C=C\CC/1`, the Potency result was “inactive”. `CCC(O)C(C)(C)C` (configuration not stated): the Potency result was “inactive”. Under `C/C=C(\C)C(=O)OCC/C=C\CC` stands “inactive”.

For the molecule `O=C(c1ccc2c(c1)C(=O)OC2=O)c1ccc2c(c1)C(=O)OC2=O`, the Potency entry is “inactive”.

In the case of `O=C(O)c1c(Cl)ccc(Cl)c1Cl`, the Potency result is “inactive”.

With `O=C(O)CCNC(=O)c1ccccc1`, the Potency result was “inactive”. Take `NC(=O)NNC(N)=O`: the Potency result is “inactive”. Regarding `CCCCC(C)C(=O)O` (configuration not stated), the Potency entry was “inactive”. With `CCOC(=O)CC(CC(=O)OCC)(OC(C)=O)C(=O)OCC`, the Potency result is “inactive”. Regarding `CCNC(=O)NCCCOc1cccc(CN2CCCCC2)c1`, the Potency is 13.8 µM (active). Under `CC1=CC[C@H](CC=O)C1(C)C` stands “inactive”; under `CCOC(=O)C(C)(C)C`, “inactive”. Then `Nc1ccc(C(=O)OCC(O)CO)cc1` (configuration not stated), with “inactive”; and `OC[C@@H](O)[C@H](O)[C@@H](O)[C@@H](O)CO`, with “inactive”. Under `CCCCCC1CCCC(=O)O1` (configuration not stated) stands “inactive”; under `COc1ccc(N=Nc2cc(C)c(N=Nc3ccc(S(=O)(=O)O)cc3)cc2OC)cc1`, “inactive”; under `CC(=O)OCCCc1ccccc1`, “inactive”.

With `CCC(C)(CCC(C)C)C(=O)[O-].CCC(C)(CCC(C)C)C(=O)[O-].[Zn+2]` (configuration not stated), the Potency result was “inactive”. As for `Cc1nc(C)nc(N2C[C@@H](C)N(c3ccnc([C@@H](C)O)n3)[C@@H](C)C2)n1`, the Potency entry is “inactive”.
